Data: the supplement of paper PMC12067926
Unmarked numbers belong to inactive results.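 How the source made its calls: active = growth AUC significantly below the DMSO wells by Dunnett test; inactive = the rest.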

Experiments:
Experiment in all cases: relative growth (AUC of 72 h growth curve relative to DMSO control, dAUC) (ratio); higher = more growth (less inhibition), active = hit call of the paper
Settings in all cases: 20 µM
[1] = test system: Prolinoborus 1 (Prolinoborus fasciculus)
Outline: (§1)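 Isolates from Icelandic stream sediments and Silwood Park soil, along with whole sediment communities, were grown in Luria–Bertani medium to carrying capacity and diluted 1:100 into 96-well plates with each chemical at 20 µM (1% DMSO). A600 was measured hourly for 72 h, and values were averaged over three biological replicates. Relative growth (dAUC) is the spline-integrated growth-curve area over the mean of the DMSO controls.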

[2] = test system: Pseudomonas 1 (Pseudomonas baetica)
Outline: as §1

[3] = test system: Pseudomonas 2 (Pseudomonas vancouverensis)
Outline: as §1

[4] = test system: Pseudomonas 3 (Pseudomonas mandelii)
Outline: as §1

[5] = test system: Pseudomonas 4 (Pseudomonas peli)
Outline: as §1

[6] = test system: Pseudomonas 5 (Pseudomonas baetica)
Outline: as §1

[7] = test system: Pseudomonas 6 (Pseudomonas sp.)
Outline: as §1

[8] = test system: Rhizobium 1 (Rhizobium herbae)
Outline: as §1

[9] = test system: Serratia 1 (Serratia sp. 2015-2462-01)
Outline: as §1

[10] = test system: Sphingomonas 2 (Sphingomonas sp.)
Outline: as §1

Compound | relative growth [1] | relative growth [2] | relative growth [3] | relative growth [4] | relative growth [5] | relative growth [6] | relative growth [7] | relative growth [8] | relative growth [9] | relative growth [10]
O=C(O)c1nc(Cl)ccc1Cl | 0.949 | 1 | 0.984 | 1 | 0.969 | 0.971 | 1.03 | 1.05 | 0.977 | 0.931
Nc1c(Cl)c(F)nc(OCC(=O)O)c1Cl | 1 | 0.977 | 1 | 0.978 | 1.04 | 0.947 | 0.889 | 0.958 | 0.996 | 1.11
Oc1ccc(Cl)cc1Cc1cc(Cl)ccc1O | 0.0645 (active) | 0.805 | 0.755 (active) | 0.8 (active) | 0.674 (active) | 0.817 (active) | 0.922 | 0.0117 (active) | 0.46 (active) | 0.0145 (active)
CC1(C(=O)Nc2ccc(O)c(Cl)c2Cl)CCCCC1 | 0.938 | 1.08 | 1.01 | 1.05 | 0.976 | 1.02 | 1.16 | 0.84 | 0.976 | 0.967
CCCCC(C#N)(Cn1cncn1)c1ccc(Cl)cc1 (stereo not given) | 0.947 | 0.939 | 0.943 | 0.993 | 0.927 | 0.963 | 0.907 | 0.958 | 0.973 | 0.96
COc1cc(C)c(C(=O)c2c(OC)ccc(Br)c2C)c(OC)c1OC | 1.01 | 0.978 | 1.01 | 1 | 1.02 | 0.991 | 0.939 | 0.937 | 1.02 | 1.04
CCOc1cc(Oc2ccc(C(F)(F)F)cc2Cl)ccc1[N+](=O)[O-] | 0.938 | 1.08 | 0.992 | 1.05 | 0.939 | 1.01 | 1.12 | 0.994 | 0.952 | 1.2
COc1ccc(-c2ccccc2)cc1NNC(=O)OC(C)C | 0.918 | 1.14 | 0.964 | 1.05 | 0.951 | 1.08 | 1.17 | 0.865 | 0.932 | 0.92
CCOC(=O)CC(SP(=S)(OC)OC)C(=O)OCC (stereo not given) | 1.01 | 1.03 | 1.05 | 1.05 | 1.04 | 0.994 | 1.09 | 0.984 | 1.01 | 1.15
COC(=O)c1ccccc1S(=O)(=O)NC(=O)Nc1nc(C)nc(OC)n1 | 1.03 | 0.998 | 1.01 | 0.983 | 1.08 | 0.984 | 0.905 | 1.15 | 1.11 | 1.03
COc1ccc(C(=CC(=O)N2CCOCC2)c2ccc(Cl)cc2)cc1OC (mixture of isomers) | 0.994 | 1.09 | 0.999 | 1.03 | 1.01 | 0.972 | 0.951 | 1.02 | 0.978 | 1.12
CC(C)OC(=O)C(C(=O)OC(C)C)=C1SCCS1 | 0.947 | 1.16 | 0.995 | 1.04 | 0.947 | 1.03 | 1.09 | 0.897 | 0.96 | 1.1
